According to PubChem BioAssay AID1992 (Sanford-Burnham Center for Chemical Genomics, 2009):
In all, about 50,000 compounds went through this assay and about 350 (0.7%) were called active. No stated cut-off is given here; in the data, active means inhibition above about 60%; inactive means the rest. This excerpt belongs to a sample that is enriched for actives.

The compounds below were run against Dual specificity protein phosphatase 3 (Homo sapiens) (UniProt P51452) (assay: human DUSP3 activity blockers – biochemical, colorimetric, HTS, primary screen (AID 1992)). Settings: recombinant VHR phosphatase, colorimetric substrate read-out; at 20 µM; active compounds read high.
Chain of Dual specificity protein phosphatase 3 (Homo sapiens) (P51452 whole entry, looked up): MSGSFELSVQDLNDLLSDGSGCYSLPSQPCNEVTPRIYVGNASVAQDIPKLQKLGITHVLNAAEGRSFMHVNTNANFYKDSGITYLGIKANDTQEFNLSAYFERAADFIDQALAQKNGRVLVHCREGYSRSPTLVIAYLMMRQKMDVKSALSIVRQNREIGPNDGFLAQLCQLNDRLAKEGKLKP

| SMILES | inhibition |
| --- | --- |
| COc1ccccc1OCCOc1ccc(/C=N/n2cnnc2)cc1 | 14.5% (inactive) |
| CC(C)(C)c1ccc(/C=N/NC(=O)Cc2cccc3ccccc23)cc1 | -3.8% (inactive) |
| Cc1ccc(-c2ccc(/C=C3\Sc4ccccc4C3=O)o2)c([N+](=O)[O-])c1 | -37.5% (inactive) |
| O=C(Nc1cc(C(F)(F)F)cc(C(F)(F)F)c1)c1ccco1 | -7.4% (inactive) |
| CC(=O)Oc1ccc(/C=C2\C=C(c3ccc(Br)cc3)OC2=O)c(OC(C)=O)c1 | 5.9% (inactive) |
| O=C(CC1Nc2ccccc2NC1=O)Nc1ccccc1NC(=O)CC1Nc2ccccc2NC1=O (centres undefined) | 97.7% (active) |
| CCOC(=O)Cc1csc(NC(=O)COc2cc(C)ccc2C(C)(C)C)n1 | 5.7% (inactive) |
| CC(NC(=O)C1CC(=O)N(c2ccc(Br)cc2)C1)c1ccccc1 (centres undefined) | 16.1% (inactive) |
| CCOC(=O)c1c(N2C(=O)C3CC(C)=C(C)CC3C2=O)sc2c1CCCC2 (centres undefined) | -3.1% (inactive) |
| CCOc1ccc(N2C(=O)S/C(=C\c3ccccc3OC)C2=O)cc1 | -12.5% (inactive) |
| Clc1cccc(CN2CCN(C3CCN(Cc4ccccc4)CC3)CC2)c1 | -6.2% (inactive) |
| COc1cccc(C2/C(=C(\O)c3ccc(Cl)cc3)C(=O)C(=O)N2c2cccnc2)c1 (centres undefined) | -0.3% (inactive) |
| Cc1ncc(C[n+]2csc3ccccc32)c(N)n1 | 23.5% (inactive) |
| O=c1[nH]c(=S)n(-c2cccc(Cl)c2)c(O)c1/C=C1/C=CC=N1 | 87.4% (active) |
| CCOC(=O)c1c(NC(=O)Cc2ccc(Cl)cc2)sc(C(=O)Nc2ccccc2OC)c1C | 103% (active) |
| COc1ccc(OC(C)C(=O)NCCc2nc3ccccc3[nH]2)cc1 (centres undefined) | -9.3% (inactive) |
| C/C(=C\C(=O)c1ccc(Br)cc1)Nc1ccccc1F | 4.7% (inactive) |
| CC1=C(C(=O)c2ccccc2)C(c2ccc([N+](=O)[O-])cc2)NC(=O)N1 (centres undefined) | -1.5% (inactive) |
| COc1ccc(NC(=O)c2cccc(Cl)c2Cl)cc1OC | 1.3% (inactive) |
| Cc1cc(C=C2C(=O)NC(=S)NC2=O)c(C)n1-c1ccc(F)cc1 | 0.6% (inactive) |

| SMILES | inhibition |
| --- | --- |
| Cc1cc(/C=C2/NC(=S)NC2=O)c(C)n1-c1ccc(N2CCOCC2)cc1 | 61.6% (active) |
| O=c1oc2c(-c3cc(Cl)ccc3Cl)cc(O)cc2s1 | 14% (inactive) |
| CC(=O)c1sc(NC(=O)c2cc(Cl)ccc2[N+](=O)[O-])nc1C | 4.8% (inactive) |
| CCCOc1ccc(C(=O)Nc2ccc(N(CC)CC)cc2)cc1 | -10.9% (inactive) |
| CCN(C=NC1=NN(c2ccccc2)CC1)CC | 2.7% (inactive) |
| CCc1cccc(CC)c1NC(=O)c1ccccc1OC | 2.4% (inactive) |
| O=c1[nH]c(=O)n(-c2ccc(Cl)cc2)c(O)c1/C=C1/C=CC=N1 | 37.9% (inactive) |
| Cc1ccc(N2C(=O)/C(=C/N3CCOCC3)c3ccccc3C2=O)cc1 | 13.6% (inactive) |
| CC(C)(C)OC(=O)NC(Cc1c[nH]c2ccccc12)C(=O)N1CCOCC1 (centres undefined) | 4.4% (inactive) |
| COc1ccc(Nc2ncnc3ccc(Br)cc23)cc1 | 0.8% (inactive) |
| Cc1ccc(C)c(NC(=O)CN(c2ccc(F)cc2)S(=O)(=O)c2ccccc2)c1 | -21.2% (inactive) |
| Cc1nc2cc(S(N)(=O)=O)ccc2n1-c1ccccc1 | 0.2% (inactive) |
| CC(=O)N1c2ccc3ccccc3c2C2C=CCC2C1c1ccc(F)cc1 (centres undefined) | -6.5% (inactive) |
| CC1=NN(c2ccc(S(N)(=O)=O)cc2)C(=O)/C1=C\c1ccc(-c2ccc(Cl)c(C(=O)O)c2)o1 | -1.9% (inactive) |
| CCOC(=O)c1ccccc1N/C=C(\C#N)C(=O)NCc1ccccc1 | -12% (inactive) |
| COc1ccc(C(=O)N2CCN(Cc3cccc(OC)c3OC)CC2)cc1OC | -15.2% (inactive) |
| CC(C)c1ccc(C(=O)NC2CC2)cc1 | 0% (inactive) |
| CC1=NN(c2ccc(S(N)(=O)=O)cc2)C(=O)/C1=C\c1ccc(-c2ccc(C(=O)OC(C)C)cc2)o1 | -1.6% (inactive) |
| C=CCN1C(=O)/C(=C\c2cc(OC)c(O)c([N+](=O)[O-])c2)C(=O)NC1=S | 3.8% (inactive) |
| COc1ccc(N2C(=O)c3cccc4cccc(c34)C2=O)cc1OC | 7.9% (inactive) |

| SMILES | inhibition |
| --- | --- |
| Cc1c(N(C(=O)c2cccc(Cl)c2)C(C)C)c(=O)n(-c2ccccc2)n1C | -7.9% (inactive) |
| COc1ccccc1NC(=O)C1=C(C)Nc2sc(C#N)c(N)c2C1c1ccco1 (centres undefined) | 4.4% (inactive) |
| O=C(O)c1cc(-c2ccc(/C=N/Nc3ccc(Cl)c(Cl)c3)o2)ccc1Cl | 89.1% (active) |
| CCOC(=O)c1c(NC(=O)c2ccc(OC)c(OC)c2)sc(C(=O)Nc2ccc(C)cc2C)c1C | -18.8% (inactive) |
| CCOC(=O)c1ccc(NC(=O)c2cc(OCC)cc(OCC)c2)cc1 | -14.7% (inactive) |
| Cc1ccc(/C=N/c2nc3ccc(Br)cc3s2)c(O)c1 | -5% (inactive) |
| COc1cccc(NC(=O)CN(c2cccc([N+](=O)[O-])c2)S(=O)(=O)c2ccccc2)c1 | -23.4% (inactive) |
| O=C1NC(=S)N(c2ccc(Cl)cc2)C(=O)/C1=C/c1ccc(-c2ccccc2C(=O)O)o1 | 95.3% (active) |
| Cc1cccc(NC(=O)c2cc(-c3ccc(Br)cc3)nc3ccccc23)n1 | -30.2% (inactive) |
| Cc1cc2c(cc1C)NC(CC(=O)Nc1ccccc1C(F)(F)F)C(=O)N2 (centres undefined) | -0.3% (inactive) |
| COc1ccc(/C=C2/SC(=S)N(Cc3ccccc3)C2=O)cc1OC | -6.8% (inactive) |
| COc1ccc(N/C(C)=C/C(=O)c2ccc(F)cc2)cc1 | -8.4% (inactive) |
| O=C(O)CCCCCN1C(=O)C(=O)/C(=C(/O)c2ccc(F)cc2)C1c1cccc([N+](=O)[O-])c1 (centres undefined) | 5% (inactive) |
| Cc1onc(-c2c(Cl)cccc2Cl)c1C(=O)Nc1sc2c(c1C(N)=O)CCCC2 | -46.5% (inactive) |
| O=C(O)CCC(=O)Nc1cc(Cl)cc(Cl)c1 | 11.1% (inactive) |
| O=C(O)CCN1C(=O)/C(=C/c2ccc(-c3cc(Cl)ccc3Cl)o2)SC1=S | 73% (active) |
| O=C(CSc1ccccc1C(=O)O)c1ccc(-c2ccccc2)cc1 | 2.1% (inactive) |
| Cc1cc(NC(=O)C2CCCCC2)cc(C)c1O | -10.1% (inactive) |
| COC(=O)Nc1ccc(S(=O)(=O)N2CCN(c3ccccc3OC)CC2)cc1 | -59.1% (inactive) |
